This is a sample that favours compounds with a hit; in the whole collection about 2.5% have one here.
Cruzain noTriton – cruzain (T. cruzi) inhibition without detergent; hit rate 2.3% among 200,000; purified cruzain, Z-FR-AMC fluorescence, no detergent; P25779; Potency, µM, without a hit: max response, negative = inhibition, hits mostly inhibitors;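 note: plate controls were enzyme without inhibitor for no effect and buffer without enzyme for full effect; nearly all actives have a fitted effect of over 40% in size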
Target sequence (P25779 123-467 limits assumed): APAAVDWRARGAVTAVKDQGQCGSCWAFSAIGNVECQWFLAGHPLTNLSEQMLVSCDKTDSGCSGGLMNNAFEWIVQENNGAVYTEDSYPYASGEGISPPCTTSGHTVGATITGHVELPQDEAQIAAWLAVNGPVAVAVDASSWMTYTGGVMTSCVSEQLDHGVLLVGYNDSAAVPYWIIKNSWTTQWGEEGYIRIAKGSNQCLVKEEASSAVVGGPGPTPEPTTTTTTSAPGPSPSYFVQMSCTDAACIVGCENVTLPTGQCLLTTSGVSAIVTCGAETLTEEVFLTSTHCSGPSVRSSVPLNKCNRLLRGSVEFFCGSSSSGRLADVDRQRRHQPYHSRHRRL
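Detergent-free condition (0.00005% Triton X-100) in acetate buffer pH 5.5 with DTT. 1.5 nM enzyme and compound were pre-mixed 15 min, then 2 uM Z-FR-AMC substrate added; reaction progress from fluorescence change between first and third reads (60 s).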
Cruzain inh Det – cruzain (T. cruzi) inhibition with detergent; hit rate 0.43% among 200,000; P25779; purified cruzain, Z-FR-AMC fluorescence, 0.01% Triton; Potency, µM, for inactives: max response, negative = inhibition, hits mostly inhibitors; AID 1478;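 note: plate controls were neutral wells for no effect and buffer without enzyme for full effect; nearly all actives have a fitted effect of over 40% in size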
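15 min RT preincubation of 1.5 nM cruzain with compound, then 2 uM Z-FR-AMC added; kinetic AMC fluorescence, 60 s delta. Triton X-100 0.01%, pH 5.5.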
Papain inh – counter-screen for cruzain inhibitors: papain inhibition; AID 2161; shares compounds with Cruzain inh Det; Potency, µM, inactives show max response, negative = inhibition, actives largely listed as inhibitors; hit rate 41% among 410; purified papain, Z-FR-AMC fluorescence cleavage;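 note: 0% = no-compound wells and -100% = no-enzyme wells; nearly all actives have a fitted effect of over 35% in size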
Target sequence (P00784 whole entry, looked up): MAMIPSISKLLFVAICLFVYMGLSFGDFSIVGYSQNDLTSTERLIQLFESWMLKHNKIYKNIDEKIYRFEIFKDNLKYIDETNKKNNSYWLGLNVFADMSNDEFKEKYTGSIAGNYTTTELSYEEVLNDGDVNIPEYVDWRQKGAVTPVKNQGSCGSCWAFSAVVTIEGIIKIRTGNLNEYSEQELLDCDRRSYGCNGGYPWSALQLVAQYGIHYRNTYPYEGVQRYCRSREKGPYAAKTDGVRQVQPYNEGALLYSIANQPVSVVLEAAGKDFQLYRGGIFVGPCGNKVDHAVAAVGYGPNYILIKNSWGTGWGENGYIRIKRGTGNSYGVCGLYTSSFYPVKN
Starred values were filed as active, the others as inactive; ? = inconclusive; nt = not tested or not shown. Calls come from the whole dose curve; as a rule, active = well fitted curve in the direction sought with a large enough effect; inconclusive = small, poorly fitted or top-dose-only effect, or another doubt; inactive = no such curve, though single readings can be large; an effect the other way counts as inactive or inconclusive. Potency is the fitted concentration of half-maximal effect.

SMILES | Cruzain noTriton | Cruzain inh Det | Papain inh
COc1ccccc1NS(=O)(=O)c1cc2c(cc1Cl)NC(=O)CO2 | -5% | -13% | nt
CCOc1ccc(/C=C2/SC(=S)N(n3c(C)ccc3C)C2=O)cc1 | -41% | -6% | nt
CN1N/C(=C\c2ccccc2)N=C2C(=O)N(C)C(=O)N=C21 | nt | nt | -10%
O=C(NCc1ccncc1)Nc1cccc(Cl)c1 | -2% | 1% | nt
COc1cccc(CN2C(=O)c3ccccc3Sc3ccc(C(=O)NCCc4ccc(Cl)cc4)cc32)c1 | 20µM* | -3% | 8%
CN1CCN(c2ncc3ncc(=O)n(-c4ccccc4)c3n2)CC1 | 20µM* | ? | 14µM*
CC(C)N(CCC(=O)c1ccc2ccccc2c1)Cc1ccccc1 | 7.9µM* | 7.9µM* | -15%
CCCNc1nc(C#N)nc(Nc2ccccc2)n1 | nt | nt | 1µM*
COc1ccc(C(C(=O)NC2CCCC2)N(C(=O)c2ccoc2C)c2ccccc2)cc1 (configuration not stated) | -7% | -2% | nt
CCC(C)c1ccccc1OCCn1c(CCNC(=O)C2CCCCC2)nc2ccccc21 (configuration not stated) | nt | nt | -11%
Cc1ccc(-n2ncc(C(=O)NCCN3CCCC3)c2C2CCN(C(=O)OC(C)(C)C)CC2)cc1C | 8% | -2% | nt
COC(=O)COc1cccc(NC(=O)c2ccc(C)cc2)c1 | -5% | 1% | nt
CCOC(=O)C1=C(N)n2c(s/c(=C/c3ccccc3)c2=O)=C(C(=O)OCC)C1c1ccccc1 (configuration not stated) | -9% | -2% | nt
O=C(CNC(=O)c1ccccc1)N[C@@H](C(=O)Nc1cc(C(F)(F)F)ccc1Cl)c1ccccc1 | nt | nt | -10%
Cc1nc(C(=O)Nc2cccc(Cl)c2)nn1-c1cc(OC(C)C)c(Cl)cc1Cl | ? | -1% | nt
Cc1ccc(C)c(CSc2nnc3[nH]c(=O)cc(C)n23)c1 | 8% | -1% | nt
NC(=O)C(OC(=O)CNC(=O)C1CCCCC1)c1ccccc1 (configuration not stated) | nt | nt | 13µM*
Cc1cccc(N=C2NC(=O)S/C2=C\c2ccco2)c1 | ? | -4% | nt
Cn1cc(S(=O)(=O)N2CCCCC2)cc1C(=O)NCc1ccc(Cl)cc1 | ? | 10µM* | -6%
Cc1cccc(NC(=S)N/N=C/c2cccc([N+](=O)[O-])c2)c1 | 1% | -14% | nt
COc1ccc(-n2nnnc2SCC(=O)c2ccc3c(c2)OCCO3)c(OC)c1 | ? | 0% | nt
Cc1nc2cnc(Oc3ccccc3)nc2n(C2CC2)c1=O | -16% | -3% | nt
O=C(NC1CCCCC1)c1c[nH]c2ccc(S(=O)(=O)Nc3ccccc3F)cc2c1=O | -9% | -13% | nt
CC(C)CC(=O)O/N=C1\C(=O)N(c2ccccc2)c2ccccc21 | 2.5µM* | 0.63µM* | 1.1µM*
N[C@@H](Cc1nn[nH]n1)C(=O)O | 0% | 6% | nt
SMILES | Cruzain noTriton | Cruzain inh Det | Papain inh
O=C(c1ccccc1Cl)n1nc(-c2cccnc2)nc1NCc1ccc(F)cc1 | -10% | -8% | nt
O=S1(=O)c2ccccc2N(Cc2ccc(Cl)cc2)c2ccccc21 | 21% | -2% | nt
CC(C)(C)c1ccc(-c2nc(SCC(=O)Nc3ccc(Cl)cc3)[nH]c(=O)c2C#N)cc1 | -7% | 16µM* | 10µM*
COc1ccc(-n2c3c(cc(-c4nc(-c5ccc(C)cc5)cs4)c2=O)C(=O)CC(C)(C)C3)cc1 | 5% | -3% | nt
CCOc1ccccc1NC(=O)N1CCN(S(=O)(=O)c2ccc3c(ccn3C)c2)CC1 | -19% | -3% | nt
Cn1c(Oc2ccccc2)nc2c1c(=O)n(Cc1ccc(Cl)cc1Cl)c(=O)n2C | -2% | -1% | nt
Cc1cc2c3c(cccc3n1)C(=O)c1ccccc1-2 | 17% | -1% | nt
COc1ccccc1-n1c(SCC(=O)Nc2ccc(F)cc2)nc2c(c1=O)SCC2 | -18% | -28% | nt
CCCN1C(=O)C(Cc2nc3ccccc3c(=O)n2-c2ccc(OC)cc2)c2cc(C)ccc21 (configuration not stated) | 10% | 0% | nt
COc1ccc2[nH]c(=O)c(NC(N)=S)nc2c1 | 1.3µM* | 2.2µM* | -9%
CC(C)Cn1nnnc1S(=O)(=O)Cc1cccc(C#N)c1 | -1% | 3% | nt
Cc1ccccc1CNC(=O)C1CCN(c2nnc(-n3c(C)ccc3C)s2)CC1 | 5% | -5% | nt
Cc1ccc(S(=O)(=O)NCC(=O)OCC(=O)Nc2ncc(Cl)cc2Cl)cc1 | 25µM* | 20µM* | -30%
O=C(Cn1c2ccccc2c(=O)c2ccccc21)Nc1cccc(F)c1 | -28% | 0.79µM* | -4%
CNc1oc(Cc2ccccc2)nc1S(=O)(=O)c1ccc(Cl)cc1 | 10µM* | 10µM* | -12%
COc1cc([C@@H]2c3cc4c(cc3C(OC3OC5COC(C)OC5C(O)C3O)C3COC(=O)[C@@H]32)OCO4)cc(OC)c1O (some centres not stated) | 13% | 4% | nt
CCOc1ccc(OCC)c(NC(=O)c2cc(S(=O)(=O)N3CCc4ccccc43)cn2C)c1 | -12% | -6% | nt
O=C(CSc1nnc(-c2ccccc2)c(-c2ccccc2)n1)NCc1ccco1 | ? | -12% | nt
Cc1ccccc1OCCCCn1c(CCNC(=O)C2CCCCC2)nc2ccccc21 | nt | nt | 11µM*
COc1ccc2[nH]c3c(NCCN4CCCCC4)ncnc3c2c1 | 13µM* | 16µM* | 5%
CC(=O)OC1(C(F)(F)F)Oc2ccccc2NC1=O (configuration not stated) | 1.3µM* | 0.89µM* | 7.9µM*
C=CCOC(=O)N[C@H](C[N+](=O)[O-])c1ccccc1 | 3% | 2% | nt
Cc1ccc(Nc2sc(C(=O)c3ccc(F)cc3)c(N)c2S(=O)(=O)c2ccc(C)cc2)cc1 | ? | 2% | nt
Cc1c(N=Cc2cccs2)c(=O)n(-c2ccccc2)n1C | -9% | 4% | nt
O=C(O)[C@H]1CN[C@H](C(=O)O)C1 | 1% | 4% | nt
SMILES | Cruzain noTriton | Cruzain inh Det | Papain inh
COC(=O)c1cc(=O)n(CCc2ccc(OC)cc2)c(=Nc2ccc(F)c(Cl)c2)s1 | -20% | 0% | nt
CC1CCCN(c2ccc(C(=O)OCC(=O)N3c4ccccc4Sc4ccccc43)cc2[N+](=O)[O-])C1 (configuration not stated) | 4µM* | -3% | 10%
Cc1cccc(C(=O)Nc2ccc3oc(-c4cccc5c(Br)cccc45)nc3c2)c1 | ? | 0% | nt
CCN1CCSc2ccc(C(=O)NCc3cccc(F)c3)cc21 | 7% | 1% | nt
CC1=C(O)C(=O)[C@H]2O[C@@H]2C1=O | -5% | -8% | nt
COc1ccccc1CNC(=O)C(=O)NCC(c1cccnc1)N1CCN(c2ccccc2)CC1 (configuration not stated) | 22% | -2% | nt
NC[C@](O)(CS(=O)(=O)O)c1ccc(Cl)cc1 | 2% | -1% | nt
O=C(CNC(=O)C1CCCCC1)OCC(=O)c1ccc(C2CCCCC2)cc1 | nt | nt | -4%
O=C(NCc1ccc(Cl)cc1)c1cc(-c2ccc(F)cc2)on1 | ? | -2% | nt
CCOC(=O)c1sc(NC(=O)c2nc3ncccn3n2)c(C(=O)OC(C)C)c1C | -9% | -1% | nt
Cc1nn(C)c2c1c(-c1ccccc1)cc(=O)n2Cc1ccc(Cl)cc1 | -17% | -2% | nt
Cc1ccc(C)c(NC(=O)CSc2ccc3nc(-c4ccccc4)cn3n2)c1 | -8% | 2% | nt
Clc1ccc(-c2nn3c(-c4cc(-c5ccccc5)n[nH]4)nnc3s2)cc1 | nt | nt | 7%
O=C(COC(=O)CCC1CCCC1)Nc1ccc(Cl)cn1 | -9% | 4% | nt
COC(=O)c1cc2oc3ccccc3c2n1CC(=O)Nc1ccc(N(C)C)cc1 | -6% | -1% | nt
O=C(Cn1c(=O)oc2cc(S(=O)(=O)N3CCCCCC3)ccc21)NC1CCCCCCC1 | 20µM* | -9% | 12%
COc1cc(C(=O)Nc2ccc(OCc3cc(=O)n4cccc(C)c4n3)cc2)cc(OC)c1OC | ? | -2% | nt
COc1ccc(-c2nc3cnc(N(C)C)nc3n(C)c2=O)cc1 | -7% | 0% | nt
O=C(NCc1ccc2c(c1)OCO2)c1ccc2c(c1)N(Cc1c(F)cccc1Cl)C(=O)c1ccccc1S2 | 10µM* | -2% | -3%
COc1cc(OC)c(-c2nn3c(-c4cc(C)[nH]n4)nnc3s2)cc1OC | nt | nt | -63%
O=C(NCCc1ccccc1)c1cccs1 | -1% | 6% | nt

Screening results: PubChem BioAssay, National Center for Advancing Translational Sciences (NCATS)
